These results are taken from PubChem BioAssay AID2061320 (National Center for Advancing Translational Sciences (NCATS), 2025).

Inconclusive results are not listed. Calls of active or inactive are those of the source. Calls follow the shape of the dose curve; as a rule, active = well fitted inhibition curve with a large enough effect; inconclusive = small, poorly fitted or top-dose-only effect; inactive = flat fitted curve, though single readings scatter.

A short description of the assay: Identification of antibody-drug conjugate (ADC) payloads which are substrates of ATP-binding cassette drug efflux transporters: ABCG2-H460-MX20 cell line. Conditions: H460-MX20 (ABCG2) viability, CellTiter-Glo, 48 h; series mostly up to 28.7 µM. An excerpt: Antibody-drug conjugates (ADCs) feature an antibody recognizing a specific protein joined to a potent toxic payload. Numerous antibody-drug conjugates have received FDA approval; however, clinical resistance arises. Resistance mechanisms include decreased expression or mutation of the antibody target, impaired payload release, or increased expression of ATP-binding cassette (ABC) efflux transporters associated with multidrug resistance. We therefore sought to characterize the interaction of ABC multidrug transporters with ADC payloads. We performed a high-throughput screen with 27 common ADC payloads using cells lines expressing ABC transporters P-glycoprotein (P-gp, encoded by ABCB1) or ABCG2 (encoded by ABCG2). Confirmatory assays were also performed using cells transfected to express P-gp, ABCG2, or MRP1 (encoded by ABCC1). Several commonly used ADC payloads were substrates of P-gp, including calicheamicin gamma1, monomethyl auristatin E, DM1, and DM4. All the pyrrolobenzodiazepines tested - SJG136, SGD-1882, SG2057, and SG3199 - were substrates of P-gp, ABCG2, and MRP1. […] These findings highlight the risk of transporter-mediated resistance with certain ADC payloads and underscore the importance of selecting payloads that evade ABC transporter recognition in future ADC development.
HEK-293 cells were transfected with empty vector (pcDNA) or vector containing the human ABCB1 (MDR-19), ABCG2 (R-5), or ABCC1 gene (MRP1) and were maintained in EMEM with 2 mg/mL G418 added to maintain transporter expression. The HeLa derivative KB-3-1 and the P-gp overexpressing KB-8-5-11 subline were maintained in DMEM; KB-8-5-11 additionally received 100 ng/mL colchicine. H460 parental cells were obtained from the Division of Cancer Treatment and Diagnosis Tumor Repository, National Cancer Institute at Frederick, MD and were cultured in RPMI. The ABCG2 expressing subline H460 MX20 was generated by selecting H460 cells in 20 nM mitoxantrone. Media in all cases was supplemented with 10% FBS and 1% penicillin-streptomycin. We explored 27 common ADC payloads, in two orthogonal, paired cell line sets-a drug selected and transfected set for each transporter--to identify substrates of the ABC transporters P-gp and ABCG2. Compounds were sourced from Levena Biopharma (San Diego, CA), Selleck Chem (Houston, TX), ChemieTek (Indianapolis, IN), or Microsource Discovery Systems (Gaylordsville, CT). Screening was performed as previously described. Briefly, cells were plated at a density of 500 cells/well in 1536 well plates with compounds added using a 1536-head pin tool (Kalypsys, San Diego CA). Cells were incubated with cytotoxic drugs and processed with CellTiter Glo reagent (Promega, Madison, WI) to determine viability after 48 hours. P-gp substrates were identified by comparing compound activity between paired sets of low-expressing (sensitive) and over-expressing (resistant) cell lines.
On to `COc1cccc2c1C(=O)c1c(O)c3c(c(O)c1C2=O)C[C@@](O)(C(=O)CO)C[C@@H]3O[C@H]1C[C@H]2[C@H](O[C@@H]3[C@@H](OC)OCCN32)[C@H](C)O1`, for which the Potency is 0.2 nM (active).

Take `CCN(C(C)=O)[C@H]1CO[C@@H](O[C@H]2[C@H](O[C@H]3C#C/C=C\C#C[C@]4(O)CC(=O)C(NC(=O)OC)=C3/C4=C\CSSSC)O[C@H](C)[C@@H](NO[C@H]3C[C@H](O)[C@H](SC(=O)c4c(C)c(I)c(O[C@@H]5O[C@@H](C)[C@H](O)[C@@H](OC)[C@H]5O)c(OC)c4OC)[C@@H](C)O3)[C@@H]2O)C[C@@H]1OC`: the Potency is 15 nM (active).

For `CC[C@H](C)[C@@H]([C@H](N)CC(=O)N1CCC[C@H]1[C@H](OC)[C@@H](C)C(=O)N[C@@H](Cc1ccccc1)c1nccs1)N(C)C(=O)[C@@H](NC(=O)[C@@H](NC)C(C)C)C(C)C`, the Potency result was “inactive”.

`CN(C)CCOc1ccc2[nH]c(C(=O)N3C[C@@H](CCl)c4c3cc(O)c3ccccc43)cc2c1`: the Potency was 0.8 nM (active).

In the case of `COC(=O)c1cc2c3c(cc(O)c2[nH]1)N(C(=O)c1cc2cc(OC)c(OC)c(OC)c2[nH]1)CC3CCl` (stereo not drawn), the Potency was 0.7 nM (active). In the case of `CCN[C@H]1CO[C@@H](O[C@H]2[C@H](O[C@H]3C#C/C=C\C#C[C@]4(O)CC(=O)C(NC(=O)OC)=C3/C4=C\CSSSC)O[C@H](C)[C@@H](NO[C@H]3C[C@H](O)[C@H](SC(=O)c4c(C)c(I)c(O[C@@H]5O[C@@H](C)[C@H](O)[C@@H](OC)[C@H]5O)c(OC)c4OC)[C@@H](C)O3)[C@@H]2O)C[C@@H]1OC`, the Potency is 4.2 nM (active). As to `COc1cccc2c1C(=O)c1c(O)c3c(c(O)c1C2=O)C[C@@](O)(C(=O)CO)C[C@@H]3O[C@H]1C[C@H](N)[C@H](O)[C@H](C)O1`, the Potency was 1190 nM (active). Regarding `CC(C)(C)OC(=O)Nc1ccc2[nH]c(C(=O)N3C[C@@H](CCl)c4c3cc(O)c3ccccc43)cc2c1`, the Potency is 10.6 nM (active).
